We go through eleven molecules from PubChem BioAssay AID504453 (The Scripps Research Institute Molecular Screening Center, 2011).

Entries with a potency or affinity are not part of this list. A number with no mark means an inactive call. No rule for the calls is given here.

The experiment deals with Peroxisome proliferator-activated receptor gamma (Homo sapiens) (UniProt P37231). Description: PPARg ligand-binding domain binders, dose response, PPARg partial agonist project, biochemical, fluorescence polarization, PolarScreen (AID 504453). Conditions: fluorescence polarization competition; series mostly up to 10 µM; fold change, lower = more binding: at the top concentration.
Sequence of Peroxisome proliferator-activated receptor gamma (Homo sapiens) (P37231 232-505 limits assumed): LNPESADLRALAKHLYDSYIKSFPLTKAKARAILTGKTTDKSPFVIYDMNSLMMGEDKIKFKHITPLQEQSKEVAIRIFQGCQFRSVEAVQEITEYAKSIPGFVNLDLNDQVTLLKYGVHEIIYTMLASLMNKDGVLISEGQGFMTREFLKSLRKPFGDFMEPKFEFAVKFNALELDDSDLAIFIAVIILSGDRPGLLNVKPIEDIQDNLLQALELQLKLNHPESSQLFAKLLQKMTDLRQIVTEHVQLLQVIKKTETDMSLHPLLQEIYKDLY
Consider `Cc1cc(C(=O)CN2C(=O)C(=O)N(Cc3ccccc3)C2=O)c(C)n1-c1ccc2c(c1)OCCO2`, for which the “fold change, lower = more binding” value is 1 fold.

Consider `COc1ccccc1N1C(=O)C2C(C(=O)c3ccccc3)=NN(c3ccc(C)cc3)C2C1=O` (stereo unspecified), for which the “fold change, lower = more binding” value was 0.99 fold. The value for `COc1cccc(Cn2nc3c4cc(F)ccc4n(Cc4ccc(F)cc4)cc-3c2=O)c1` was 1.03 fold; that for `O=C(CSc1nc(=O)n(CCN2CCOCC2)c2c1CCCC2)Nc1cccc([N+](=O)[O-])c1` was 1.02 fold. The value for `O=C(Nc1ccccc1Cl)C(=O)c1cn(CC(=O)N2CCOCC2)c2ccccc12` was 0.99 fold. For the molecule `CCOc1ccc(C2c3[nH]c4ccccc4c3CCN2Cc2cccn2-c2ncccn2)cc1` (stereo unspecified), the “fold change, lower = more binding” value is 0.98 fold. For the molecule `COc1ccccc1-n1cc(C(=O)c2cc(Cl)ccc2O)cc(C#N)c1=O`, the “fold change, lower = more binding” value was 1 fold. For `O=C(C1=C(O)C(=O)N(c2nc3ccc(Cl)cc3s2)C1c1ccco1)c1ccco1` (stereo unspecified), the “fold change, lower = more binding” value was 1 fold. The value for `COc1ccc2c(c1)c(=O)c(C(=O)c1ccc(F)cc1)cn2CC(=O)Nc1ccc(F)cc1` was 1 fold. In the case of `COc1ccc2c(c1)c(=O)c(C(=O)c1ccc(C)cc1)cn2CC(=O)Nc1ccc(F)cc1`, the “fold change, lower = more binding” value is 0.99 fold. The value for `CN1CCN(S(=O)(=O)c2ccc(Sc3nc4ccccc4[nH]3)c3nsnc23)CC1` was 1.01 fold.
